Results from paper PMC4336329 (PLoS ONE, 2015).
Among all 310,000 compounds or so, about 14,000 (4.5%) showed an effect of 50% or more. The effect is printed as a negative number. This is one part of a sample in which strong results are shown more often than they occur.

Molecular target: human ether-à-go-go-related gene (hERG) potassium channel (human, UniProt Q12809)
Test: primary screen, population patch clamp on CHO cells stably expressing hERG; higher = less effect of the substance
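Further: peak tail current of the secondary pulse compared with the same well before compound.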

human ether-à-go-go-related gene (hERG) potassium channel, sequence (Q12809 whole entry, looked up): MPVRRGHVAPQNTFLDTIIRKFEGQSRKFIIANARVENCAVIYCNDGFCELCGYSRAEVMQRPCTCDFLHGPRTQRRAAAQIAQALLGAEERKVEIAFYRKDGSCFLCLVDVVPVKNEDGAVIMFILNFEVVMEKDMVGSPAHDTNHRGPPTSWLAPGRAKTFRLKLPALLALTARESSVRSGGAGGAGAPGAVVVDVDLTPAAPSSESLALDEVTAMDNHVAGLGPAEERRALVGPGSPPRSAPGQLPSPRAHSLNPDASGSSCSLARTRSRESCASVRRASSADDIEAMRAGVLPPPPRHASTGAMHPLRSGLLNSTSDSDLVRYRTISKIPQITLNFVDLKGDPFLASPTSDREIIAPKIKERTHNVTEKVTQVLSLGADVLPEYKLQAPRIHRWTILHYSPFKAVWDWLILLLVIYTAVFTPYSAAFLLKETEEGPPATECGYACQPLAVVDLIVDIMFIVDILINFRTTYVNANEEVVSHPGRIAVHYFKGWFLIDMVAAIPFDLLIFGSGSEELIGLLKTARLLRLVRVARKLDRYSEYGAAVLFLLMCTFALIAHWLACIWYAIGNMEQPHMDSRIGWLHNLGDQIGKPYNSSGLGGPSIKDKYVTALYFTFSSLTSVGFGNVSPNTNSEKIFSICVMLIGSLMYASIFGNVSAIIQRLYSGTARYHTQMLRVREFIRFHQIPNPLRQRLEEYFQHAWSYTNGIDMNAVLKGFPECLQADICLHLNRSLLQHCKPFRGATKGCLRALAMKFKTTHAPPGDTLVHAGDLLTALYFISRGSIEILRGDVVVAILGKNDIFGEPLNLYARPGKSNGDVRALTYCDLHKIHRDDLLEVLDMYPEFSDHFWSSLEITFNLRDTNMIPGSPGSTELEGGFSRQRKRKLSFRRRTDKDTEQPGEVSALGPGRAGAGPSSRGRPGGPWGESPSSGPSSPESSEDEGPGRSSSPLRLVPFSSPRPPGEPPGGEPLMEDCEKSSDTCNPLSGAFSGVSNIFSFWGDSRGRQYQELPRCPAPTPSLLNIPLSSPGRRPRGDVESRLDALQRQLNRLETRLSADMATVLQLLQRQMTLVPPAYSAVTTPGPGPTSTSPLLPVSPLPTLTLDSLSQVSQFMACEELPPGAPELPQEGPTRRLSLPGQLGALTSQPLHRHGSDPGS

SMILES	hERG current change (%, negative = inhibition) at 10uM
COc1ccc(C2/C=C\CN(S(=O)(=O)c3ccc4ccccc4c3)CC(=O)N2Cc2ccc(F)cc2)cc1 (centres unmarked)	8.33%
C=CCn1c(=O)c2ccccc2n2c(SCc3c(C(=O)OCC)oc4ccccc34)nnc12	-56.1%
COc1cccc(C2CCCN2Cc2nc(-c3cnccn3)no2)c1 (centres unmarked)	7.84%
CN(CC(=O)Nc1ccc(C#N)cc1)CC(=O)Nc1ccc(N2CCOCC2)cc1	-56.3%
Cc1ccccc1-c1nc(CN2CCC(C(=O)NC3CCCCC3)CC2)c(C)o1	-67.7%
CCOC(=O)N1CCC(NC(=O)c2cc(COc3ccc(F)cc3Cl)on2)CC1	-0.672%
CC(C)(C)NC(=O)c1ccc2c(c1)C1C3CCC(C3)C1C(c1ccccc1)N2 (centres unmarked)	5.59%
CC(NC(=O)Nc1ccc([N+](=O)[O-])cc1)C(c1cccs1)N1CCCC1 (centres unmarked)	-60.1%
CS(=O)(=O)N1CCC(C(=O)Nc2cccc(Cl)c2)CC1	2.18%
CCOC(=O)CC(=O)Nc1c(C)cc(C)cc1C	4.74%
CCCc1c(C(=O)Nc2ccc(F)cc2)cnn1-c1ccccc1	12.5%
Cc1ccc(CN2CCN(C3CCCC3)C(CCO)C2)s1 (centres unmarked)	-22.4%
CC1(C)Cc2c(sc(NC(=O)c3ccc(S(=O)(=O)N4CCCC4)cc3)c2C#N)C(C)(C)N1	-8.79%
COCCn1cnnc1SCC(=O)Nc1sccc1C(N)=O	-2.66%
COc1ccccc1/C=C/CN1CCN(Cc2ccc(F)cc2)C(CCO)C1 (centres unmarked)	-51%
CCC(C)NCCOCCOc1ccc(Cl)cc1Br.O=C(O)C(=O)O (centres unmarked)	-51.1%
Cc1ccc(S(=O)(=O)n2nc(OC(=O)c3ccccc3F)cc2N)cc1	9.49%
CCc1cc(=O)oc2c(C)c(OCC(=O)N3C[C@H]4C[C@@H](C3)c3cccc(=O)n3C4)ccc12	5.08%
Cc1nc2c(C)cccn2c(=O)c1NC(=O)COc1ccccc1	-12.1%
Cc1cccc(-c2noc(CNC(=O)COc3ccccc3C)n2)c1	-1.88%

SMILES	hERG current change (%, negative = inhibition) at 10uM
CN(C)c1ccc(Sc2nnc(NC(=O)Nc3ccc(Cl)cc3Cl)s2)cc1	12.2%
COC(=O)CSc1nnc(-c2cccs2)n1-c1ccc(Cl)cc1	-60.4%
CC(C)(C)n1nnnc1C(c1cccs1)N(Cc1cccnc1)Cc1ccccc1Cl (centres unmarked)	-11.4%
COc1ccc2c(c1)CC/C(=C\C=C\c1ccccc1OC)C2=O	8.8%
O=S(=O)(NC1CCCC1)c1cccc(S(=O)(=O)N2CCC(n3nnc4ccccc43)CC2)c1	-26%
COc1ccc(/C=N\NC(=O)c2nn(C)cc2Cl)cc1CN1CCOCC1	-10.6%
O=C(CCC(=O)N1CCSc2ccccc21)NC1CCCCC1	-2.55%
CCCN1CCN(CCCNC(=S)Nc2ccc(OC)cc2)CC1	-22.8%
Cc1cccc(C(=O)N2CCCC(N3CCN(c4ccc(F)cc4)CC3)C2)n1 (centres unmarked)	-48.4%
CCNCc1ccccc1OCc1ccccc1.Cl	-3.77%
CCC(C)c1ccc(NC(=O)CC(C)=O)cc1 (centres unmarked)	4.93%
Cc1ccc(S(=O)(=O)NCC(=O)OCc2cc(=O)oc3cc(C)ccc23)cc1	-3.27%
CC(C)C[C@@H](CO)N1CCN(Cc2cccnc2)CCC1=O	3.69%
Cc1cc(C(=O)OCC(=O)c2cccs2)c2ccccc2n1	24.1%
O=C(CNCc1ccco1)Nc1cc(S(=O)(=O)N2CCOCC2)ccc1N1CCCC1	-14.4%
CCCCCC1CCC(C(=O)N2CCOCC2)CC1 (centres unmarked)	-2.44%
O=C(C1CCCN(S(=O)(=O)c2cccc3nsnc23)C1)N1CCCCCC1 (centres unmarked)	-16.8%
OC1/C(=C/c2ccccc2C(F)(F)F)N2CCC1CC2 (centres unmarked)	9.66%
COc1ccc(OCc2nnc(SCC(=O)NCc3ccco3)o2)cc1	-14.4%
Cn1c(SCCOc2ccc(Cl)cc2)nnc1-c1ccncc1	-56.3%

SMILES	hERG current change (%, negative = inhibition) at 10uM
COc1ccc(-n2ccnc2CN2CCCC(CO)(Cc3cccc(OC)c3)C2)cc1 (centres unmarked)	-24.2%
O=C(Nc1cccc([N+](=O)[O-])c1)c1ccc2c(c1)OCCO2	11.9%
O=c1ccc(-c2ccccc2)nn1Cc1ccc(Cl)cc1	2.52%
CC1CCCCN1CCNC(=O)C1CCN(S(=O)(=O)c2cccc3nsnc23)CC1 (centres unmarked)	2.44%
O=C(CN1CCOCC1)Nc1ncc(Br)cc1Br	-20.3%
CC(C)CCCN1CCN=C1N(C)C	8.91%
Cc1nc2ccccc2c(=O)n1-c1ccccc1[N+](=O)[O-]	17.2%
NC(=O)c1cc2cc(Br)ccc2oc1=NCc1ccccc1	10.4%
CCOc1ccc(Nc2cc(C)nc(N3CCOCC3)n2)cc1	0.875%
CSCCC(NC(=O)COc1ccccc1)C(=O)OCc1ccc([N+](=O)[O-])cc1 (centres unmarked)	-70.8%
O=C(CCCOc1ccc(Cl)cc1Cl)N/N=C/c1cccc([N+](=O)[O-])c1	9.56%
O=S(=O)(c1ccc(Nc2ccc3c(c2)OCO3)nc1)N1CCOCC1	-13.2%
Cc1cc(C)c2c(N)c3ccccc3nc2n1	-53.9%
Cc1cnc(C)c(N2CCN(Cc3cn(C)nc3-c3cccc(Cl)c3)CC2)n1	-49.6%
O=C(NCc1ccccc1)C1=C[C@@H](c2ccc3c(c2)OCO3)C[C@@H](OCc2ccc(CO)cc2)O1	-25%
COC(CNC(=O)c1cn(C)c2ccc(S(=O)(=O)N(C)C3CCCCC3)cc2c1=O)OC	-21.5%
CCN(CC)CCCNC(=O)c1c(O)c2ccccc2n(Cc2ccccc2)c1=O.Cl	-63.8%
COc1cc(/C=N/NC(=O)c2ccoc2C)ccc1O	-3.54%
CC1CCCN(CCCNC(=O)c2coc3nc4ccccc4nc23)C1 (centres unmarked)	-5.67%
